Compounds without any hit were thinned out: in the full panel of roughly 83,000, 20% have a hit.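 In brief: 96-well plates, 48 h treatment, single concentration, percent growth endpoint.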 A number with no mark means an inactive call. Calls of active or inactive are those of the source. The calls were made as follows: active = growth percent below 10; inactive = the rest.
Test system: HL-60(TB) leukemia
Experiment: NCI-60 one-dose screen, 48 h (100 = growth as untreated, 0 = no growth, -100 = all killed)
Conditions: 10 µM unless noted

Row | SMILES | growth
1 | C#C[C@]1(O)CC[C@H]2[C@@H]3CC=C4c5sc(NCc6ccccc6)nc5CC[C@]4(C)[C@H]3CC[C@@]21C | 24%
2 | C#CCN(C)CCCOc1ccc(NC(=O)CCCCCCC(=O)NO)cc1Cl | 12.1%
3 | O=C(CCn1c[n+](CC(=O)c2ccc(F)cc2)c2ccccc21)Nc1cccc2cccnc12 | 36.7%
4 | C=CC(=O)N1CCC=C(c2cc3c(N[C@H](C)c4ccccc4)ncnc3[nH]2)C1 | 72.4%
5 | Cc1occc1-c1nc2s/c(=C/c3ccc(-c4cc(C(F)(F)F)ccc4Cl)o3)c(=O)n2n1 | 106%
6 | N#Cc1cn(Cc2ccc(Cl)cc2Cl)c(C(=O)c2ccc(Br)cc2)c1N | 96.6%
7 | CN1CCC(n2cc(Nc3ncc4c(=O)n(-c5c(Cl)cccc5Cl)cc(Br)c4n3)cn2)CC1 | -13.8% (active)
8 | COc1ccc(-c2nc3ccc(-c4nnc(SCC(=O)Nc5ccc(C(C)=O)cc5)o4)cc3[nH]2)cc1 | 83.4%
9 | O=C(COc1ccc(/C=C2\SC(=O)NC2=O)cc1)Nc1ccc(C(=O)/C=C/c2cc3ccccc3nc2Cl)cc1 | 79.6%
10 | Brc1cccc(/C=N/Nc2nc(N/N=C/c3cccc(Br)c3)nc(N3CCOCC3)n2)c1 | -10.2% (active)
11 | COC[C@@]1(C)CC[C@]2(C)CC[C@]3(C)C(=CC[C@@H]4[C@@]5(C)CCCNC(C)(C)[C@@H]5CC[C@]43C)C2C1 (some centres not stated) | 48.3%
12 | NS(=O)(=O)c1ccc(Nc2nc(N/N=C/c3ccc(C(F)(F)F)cc3)nc(Nc3ccccc3)n2)cc1 | 48.9%
